Data: PubChem BioAssay (NCATS)
Records with an inconclusive call do not appear. Active and inactive are the calls of the source. Calls follow the shape of the dose curve; as a rule, active = well fitted inhibition curve with a large enough effect; inconclusive = small, poorly fitted or top-dose-only effect; inactive = flat fitted curve, though single readings scatter.

These molecules were tested on CRL-7250 (assay: qHTS assay to identify novel small-molecules to repurpose for Merkel cell carcinoma treatment (AID 1296009; also: nearly all actives have a fitted effect of over 60% in size)). Details: MCC and control cell lines, CellTiter-Glo viability, 72 h; series mostly up to 92 µM; activity change, negative = cytotoxicity: at the top concentration.
How it was run: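 72 hr, 37 degree celsius; NPC 8-pt / MIPE 11-pt dose response; compound pinned in DMSO; CellTiter-Glo, 10 min RT, luminescence; normalized to no-cell and DMSO controls.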

Row | SMILES | outcome
1 | O=C1CC(c2ccc([N+](=O)[O-])cc2)=NN1c1ccccc1 | inactive
2 | CC1(C)C(=O)N2c3ccccc3[C@]3(CC(n4cnc5ccccc5c4=O)C(=O)O3)[C@H]2N1O (some centres undefined) | inactive [at 17.4 µM]
3 | CC1=CCC2C(C)(CO)CCCC2(CO)C1CO (centres undefined) | inactive
4 | NC(=O)NCCCC(NC(=O)Cc1ccccc1)C(=O)O (centres undefined) | inactive
